Measured values published in PubChem BioAssay (NCI).
About 83,000 compounds went through this panel and 20% of them were active in at least one assay; those are over-represented in the sample as a whole.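 Percent growth is the endpoint: 0 to 100 indicates growth inhibition (40 means 60% inhibition), 0 means no net growth, and negative values indicate cell death.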 The source made the active and inactive calls. How the source made its calls: active means growth percent below 10; inactive means the rest.

How the values were obtained:
Assay in all cases: NCI-60 one-dose screen, 48 h (100 = growth as untreated, 0 = no growth, -100 = all killed)
Conditions in all cases: 10 µM unless noted
[1] = test system: HCT-15 colon
[2] = test system: HT29 colon
[3] = test system: SNB-75 CNS
[4] = test system: SNB-19 CNS
[5] = test system: U251 CNS
[6] = test system: PC-3 prostate
[7] = test system: SK-MEL-5 melanoma
[8] = test system: UACC-62 melanoma
[9] = test system: LOX IMVI melanoma
[10] = test system: SK-MEL-28 melanoma
[11] = test system: SK-MEL-2 melanoma
[12] = test system: EKVX NSCLC
[13] = test system: SN12C renal
[14] = test system: UO-31 renal
[15] = test system: TK-10 renal
[16] = test system: ACHN renal
[17] = test system: CAKI-1 renal
[18] = test system: CCRF-CEM leukemia
[19] = test system: MOLT-4 leukemia

Measured: growth

CC1(C)CC[C@]23CC[C@]4(C)[C@H](CC[C@@H]5[C@@]6(C)CCCNC(C)(C)[C@@H]6CC[C@]54C)[C@H]2[C@H]1OC3
inactive: [10] 27.7% | [11] 10.5% | [12] 23.2% | [13] 17.7%
active: [1] -63.7% | [2] -49.4% | [3] 3.81% | [4] -20.2% | [5] -75.6% | [6] -10.7% | [7] -7.69% | [8] -51.1% | [9] -94.9% | [14] 2.86% | [15] 0.422% | [16] -88.3% | [17] -92% | [18] -6.07% | [19] -32.7%

Cc1cc2nc3c4cc([N+](=O)[O-])ccc4n(CCN(C)C)c3nc2cc1C
active: [1] -15.7% | [2] 4.93% | [3] -6.58% | [4] 8.53% | [5] 1.87% | [6] -0.344% | [7] -73.4% | [8] -58.7% | [9] -48.7% | [10] 2.33% | [11] -56.5% | [12] -3.49% | [13] 1.16% | [14] -41.9% | [15] -5.99% | [16] -13% | [17] -15.7% | [18] 3.84% | [19] 1.36%

Cc1cnc(C(=O)Nc2nc3ccc(S(=O)(=O)Nc4ccc(C(C)(C)C)cc4)cc3[nH]2)cn1
inactive: [1] 18% | [2] 12.8% | [4] 31.6% | [5] 18.9% | [6] 20.8% | [7] 10.9% | [8] 40.2% | [9] 42.3% | [10] 35.8% | [11] 51.1% | [12] 51% | [13] 43.7% | [14] 40.4% | [15] 43.4% | [16] 49.6% | [17] 27.3% | [18] 10.8% | [19] 21.5%
active: [3] 5.59%

O=C1c2ccc3c4c(ccc(c24)C(=O)N1CCCNCc1ccccc1)C(=O)N(CCCNCc1ccccc1)C3=O
active: [1] -57.7% | [2] -63.5% | [3] -97.2% | [4] -75.5% | [5] -87.7% | [6] -65.4% | [7] -99.2% | [8] -71.1% | [9] -75.6% | [10] -95.9% | [11] -82.9% | [12] -39.2% | [13] -88% | [14] -48.6% | [15] -84.2% | [16] -53.5% | [17] -19.6% | [18] -30.5% | [19] -32.3%
